These results are taken from PubChem BioAssay (Tox21).

A short description of assay [1]: A CellTox Green Cytotoxicity Assay to monitor cytotoxicity in HEK293 cells - 40 hour (AID 1224871). Further: nearly all actives have a fitted effect of over 45% in size. The method in brief: (§1)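 HEK293 cells premixed with CellTox Green dye were seeded at 600 cells/well and left 5 h at 37 C/5% CO2 before pin transfer of 23 nL compound in DMSO. Fluorescence from dye bound to dead-cell DNA was read during 40 h treatment.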
Assay [2] in a line: qHTS RealTime-Glo MT Cell Viability Assay in HepG2 cells - 8 hour (AID 1224873). Further: nearly all actives have a fitted effect of over 55% in size. In short, it runs like this:
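HepG2 cells (600/well) mixed with RealTime-Glo MT reagent, settled 5 h at 37 C/5% CO2 before compound addition. Nonlytic NanoLuc luminescence from viable-cell prosubstrate reduction read repeatedly during 40 h treatment at 37 C.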
(In qHTS, concentration-response curves come from the screen itself.)

The nature of assay [3]: qHTS RealTime-Glo MT Cell Viability Assay in HEK293 cells - 40 hour (AID 1224874). Further: nearly all actives have a fitted effect of over 50% in size. Further: potency means the concentration at half of the fitted maximal effect. To be noted: RealTime-Glo luminescence; max response: active compounds read low. The method in brief:
(§2)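 HEK293 cells mixed with RealTime-Glo reagents (NanoLuc plus cell-permeant prosubstrate) at 600 cells/well, preincubated 5 h at 37 C/5% CO2, then given 23 nL compound in DMSO. Nonlytic luminescence from viable cells was read at 0, 8, 16, 24, 32 and 40 h.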

Assay [4] is described as follows: A CellTox Green Cytotoxicity Assay to monitor cytotoxicity in HEK293 cells - 24 hour (AID 1224875). Further: series mostly up to about 77 µM; nearly all actives have a fitted effect of over 45% in size. The method in brief: as §1
A short description of assay [5]: A CellTox Green Cytotoxicity Assay to monitor cytotoxicity in HepG2 cells - 16 hour (AID 1224876). Further: nearly all actives have a fitted effect of over 45% in size. The method in brief:
(§3)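 HepG2 cells were seeded together with the CellTox Green dye at 600 cells/well, left 5 h at 37 C/5% CO2, then given compounds in DMSO. Fluorescence from dye bound to dead-cell DNA was read repeatedly over 40 h of treatment at 37 C.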

A short description of assay [6]: A CellTox Green Cytotoxicity Assay to monitor cytotoxicity in HepG2 cells - 24 hour (AID 1224878). Further: nearly all actives have a fitted effect of over 45% in size. In short, it runs like this:
as §3

The nature of assay [7]: qHTS RealTime-Glo MT Cell Viability Assay in HEK293 cells - 0 hour (AID 1224880). In short, it runs like this: as §2
A short description of assay [8]: A CellTox Green Cytotoxicity Assay to monitor cytotoxicity in HEK293 cells - 32 hour (AID 1224881). Further: nearly all actives have a fitted effect of over 40% in size. In short, it runs like this: as §1
Assay [9] can be described thus: A CellTox Green Cytotoxicity Assay to monitor cytotoxicity in HepG2 cells - 0 hour (AID 1224882). Further: nearly all actives have a fitted effect of over 35% in size. In short, it runs like this:
as §3

Assay [10] is described as follows: A CellTox Green Cytotoxicity Assay to monitor cytotoxicity in HepG2 cells - 32 hour (AID 1224883). Further: nearly all actives have a fitted effect of over 50% in size. Further: potency means the concentration at half of the fitted maximal effect. In short, it runs like this:
as §3

A short description of assay [11]: A CellTox Green Cytotoxicity Assay to monitor cytotoxicity in HEK293 cells - 8 hour (AID 1224884). Further: nearly all actives have a fitted effect of over 35% in size. In short, it runs like this:
as §1

Assay [12] can be described thus: qHTS RealTime-Glo MT Cell Viability Assay in HepG2 cells - 16 hour (AID 1224885). Further: nearly all actives have a fitted effect of over 50% in size. In short, it runs like this: (§4)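 Cell number in HepG2 cultures estimated from NanoLuc luminescence generated by metabolic reduction of a prosubstrate by living cells. The homogeneous, nonlytic format allowed repeated reads at 0, 8, 16, 24, 32 and 40 h of compound exposure.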
The nature of assay [13]: qHTS RealTime-Glo MT Cell Viability Assay in HEK293 cells - 24 hour (AID 1224886). Further: nearly all actives have a fitted effect of over 50% in size. Further: potency means the concentration at half of the fitted maximal effect. The method in brief:
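Homogeneous bioluminescent viability format in HEK293 cells (600 cells/well). Following 5 h at 37 C/5% CO2, 23 nL compound was pintooled; the signal was measured repeatedly during 40 h incubation.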

Assay [14] is described as follows: qHTS RealTime-Glo MT Cell Viability Assay in HEK293 cells - 8 hour (AID 1224887). In short, it runs like this: as §2
Assay [15] can be described thus: A CellTox Green Cytotoxicity Assay to monitor cytotoxicity in HEK293 cells - 16 hour (AID 1224888). Further: nearly all actives have a fitted effect of over 35% in size. In short, it runs like this:
as §1

Assay [16] is described as follows: qHTS RealTime-Glo MT Cell Viability Assay in HepG2 cells - 0 hour (AID 1224889). Further: nearly all actives have a fitted effect of over 50% in size. Further: potency means the concentration at half of the fitted maximal effect. The method in brief: as §4
A short description of assay [17]: A CellTox Green Cytotoxicity Assay to monitor cytotoxicity in HepG2 cells - 8 hour (AID 1224890). Further: nearly all actives have a fitted effect of over 45% in size. The method in brief: as §3
Assay [18] in a line: A CellTox Green Cytotoxicity Assay to monitor cytotoxicity in HepG2 cells - 40 hour (AID 1224879). Further: nearly all actives have a fitted effect of over 40% in size. Further: potency means the concentration at half of the fitted maximal effect. The method in brief: as §3
Assay [19] is described as follows: qHTS RealTime-Glo MT Cell Viability Assay in HepG2 cells - 32 hour (AID 1224877). Further: nearly all actives have a fitted effect of over 55% in size. In short, it runs like this:
as §4

“And” between values parts separate entries of the source, which are not always exact repeats. Equal entries are not always repeated. Values without a mark were called inactive. Results filed as inconclusive are left out. The source made the active and inactive calls. The call rests on the fitted dose curve; in most records, active means well fitted curve in the direction sought with a large enough effect in the repeat runs; inconclusive means weak or mixed curves; inactive means no such curve, though single readings can be large; an effect the other way counts as inactive or inconclusive.
On the % scale 0 is the no-effect control and ±100 the full control effect.

As to `NCCN`, the Potency result in [1], in assay [2], in assay [4], in assay [5], in assay [6] and in assay [7] was “inactive” each time. The Potency result in [8], in assay [9], in assay [10], in assay [11], in assay [12] and in assay [13] was “inactive” each time. The Potency result in [14], in assay [15], in [16] and in [17] was “inactive” in each case. Also, the max response in [3] is 7.37% and 0.29%.
Turning to `IC(I)I`, the Potency result in assay [1], in assay [2], in assay [4], in [5], in assay [6] and in assay [8] was “inactive” throughout. The Potency entry in assay [9], in [10], in assay [11], in assay [12], in assay [13] and in [14] was “inactive” each time. Besides, the Potency entry in assay [15], in assay [16] and in assay [17] was “inactive” in each case. The max response in assay [3] is 7.94% and 2.04%.
Take `Oc1ccc(C(c2ccc(O)cc2)C(Cl)(Cl)Cl)cc1`: the Potency entry in assay [1], in [2], in assay [4], in [5], in [6] and in assay [18] was “inactive” throughout. The Potency result in assay [7], in assay [8], in assay [9], in assay [10], in assay [12] and in assay [14] was “inactive” in each case. The Potency entry in assay [15], in assay [16] and in assay [17] was “inactive” throughout. Moreover, the Potency in assay [3] was 34.5 µM (active).
On to `C[C@]12CC[C@@H]3c4ccc(O)cc4CC[C@H]3[C@@H]1CC[C@H]2O`, for which the Potency entry in assay [1], in assay [2], in assay [4], in [5], in assay [6] and in assay [8] was “inactive” in each case. In addition, the Potency entry in assay [9], in assay [12], in assay [14], in assay [15], in [16] and in assay [17] was “inactive” each time. Besides, the Potency in assay [3] was 5.59 µM (active) and 15.5 µM (active); in assay [18], 9.94 µM (active) and 34.7 µM (active); in assay [10] it was 11.2 µM (active) and 34.7 µM (active); in assay [13] it was 5.59 µM (active) and 13.8 µM (active).
For the compound `Nc1cc([N+](=O)[O-])ccc1C(=O)O`, the Potency entry in [1], in assay [2], in assay [4], in assay [5], in assay [19] and in assay [6] was “inactive” each time. Also, the Potency entry in [18], in assay [7], in assay [8], in assay [9], in assay [10] and in [12] was “inactive” throughout. Further, the Potency result in assay [14], in [15], in assay [16] and in [17] was “inactive” each time. Besides, the max response in assay [3] is 9.73% and 6.1%.
Take `CC1(C)O[C@@H]2C[C@H]3[C@@H]4C[C@H](F)C5=CC(=O)C=C[C@]5(C)[C@@]4(F)[C@@H](O)C[C@]3(C)[C@]2(C(=O)CO)O1`: the Potency entry in assay [1], in assay [2], in [4], in assay [5], in [19] and in [6] was “inactive” throughout. Also, the Potency result in assay [8], in [9], in [10], in assay [12], in assay [13] and in assay [14] was “inactive” throughout. Further, the Potency entry in assay [15] and in assay [17] was “inactive” in each case. Further, the max response in assay [3] is -29.2% and -4.18%. Also, the Potency in assay [16] was 3.89 µM (active) and 9.52 µM (active).
In the case of `C=CCOC(=O)C(=C)C`, the Potency entry in [1], in assay [2], in [4], in assay [5], in assay [19] and in [6] was “inactive” throughout. Moreover, the Potency entry in assay [18], in [8], in assay [9], in assay [10], in [12] and in assay [13] was “inactive” in each case. Moreover, the Potency entry in [14], in [15], in assay [16] and in assay [17] was “inactive” throughout. In addition, the max response in assay [3] is 2.76% and 2.11%.
